Measurements: PubChem BioAssay (NCI)
The panel holds about 83,000 compounds, 20% with a hit somewhere; the sample as a whole holds those more often.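 The test compound was applied at a single concentration to cells in 96-well plates for 48 hours, and percent growth was recorded.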 Unmarked numbers belong to inactive results. Active and inactive are the calls of the source. The calls were made as follows: active = growth percent below 10; inactive = the rest.

What was measured:
Experiment in all cases: NCI-60 one-dose screen, 48 h (100 = growth as untreated, 0 = no growth, -100 = all killed)
Conditions in all cases: 10 µM unless noted
HT29 colon = tested on: HT29 colon
SNB-75 CNS = tested on: SNB-75 CNS
SNB-19 CNS = tested on: SNB-19 CNS
U251 CNS = tested on: U251 CNS
PC-3 prostate = tested on: PC-3 prostate
SK-MEL-5 melanoma = tested on: SK-MEL-5 melanoma
UACC-62 melanoma = tested on: UACC-62 melanoma
LOX IMVI melanoma = tested on: LOX IMVI melanoma
SK-MEL-28 melanoma = tested on: SK-MEL-28 melanoma
SK-MEL-2 melanoma = tested on: SK-MEL-2 melanoma
SN12C renal = tested on: SN12C renal
UO-31 renal = tested on: UO-31 renal
TK-10 renal = tested on: TK-10 renal
ACHN renal = tested on: ACHN renal
CAKI-1 renal = tested on: CAKI-1 renal
A498 renal = tested on: A498 renal
CCRF-CEM leukemia = tested on: CCRF-CEM leukemia
EKVX NSCLC = tested on: EKVX NSCLC
MOLT-4 leukemia = tested on: MOLT-4 leukemia
SR leukemia = tested on: SR leukemia

Row | Structure (SMILES) | growth (HT29 colon) | growth (SNB-75 CNS) | growth (SNB-19 CNS) | growth (U251 CNS) | growth (PC-3 prostate) | growth (SK-MEL-5 melanoma) | growth (UACC-62 melanoma) | growth (LOX IMVI melanoma) | growth (SK-MEL-28 melanoma) | growth (SK-MEL-2 melanoma) | growth (SN12C renal) | growth (UO-31 renal) | growth (TK-10 renal) | growth (ACHN renal) | growth (CAKI-1 renal) | growth (A498 renal) | growth (CCRF-CEM leukemia) | growth (EKVX NSCLC) | growth (MOLT-4 leukemia) | growth (SR leukemia)
1 | Clc1ccc2nc(Cl)c3ccccc3c2c1 | 44.5% | -15.3% (active) | 53.2% | 20.2% | 84.2% | 84.4% | 96.2% | 83.2% | 97.6% | 99% | 87.3% | 4.03% (active) | 9.12% (active) | 1.26% (active) | 76.7% | 19.7% | 81.6% |  |  | 
2 | CC[N+](CC)(CCOCCOCC[N+](CC)(CC)Cc1ccc([N+](=O)[O-])cc1)Cc1ccc([N+](=O)[O-])cc1 | 113% | 85.7% | 101% | 100% | 87.6% | 96.8% | 88.4% | 104% | 115% | 106% | 94.2% |  | 95% | 102% | 93.7% |  | 102% | 101% | 84.8% | 107%
3 | C=C(C)[C@H]1CC/C(C)=C/CC[C@]2(C)O[C@H]2CC/C(C=O)=C\C1O (stereo not given in full) | 98.2% | 106% | 112% | 103% | 122% | 94.8% | 106% | 98.1% | 115% | 1410% | 101% | 58.1% | 106% | 99% |  | 143% | 137% | 103% | 142% | 120%
4 | CCN(CC)CCOc1ccc(C2=C(c3ccccc3)CCc3cc(OC)ccc32)cc1 | -50% (active) | 44.2% | 53.8% | 22.2% | 7.49% (active) | -68% (active) | -60.2% (active) | -59.6% (active) | -96.2% (active) | -83.1% (active) | 52.3% |  | -21.1% (active) | 50.5% | -26.1% (active) | -4.36% (active) | -37.8% (active) | 54.4% | -49.7% (active) | -42.1% (active)
5 | CN(C)c1nc(N)nc(Cn2c(-c3nonc3N)nc3ccccc32)n1 | 72.9% | 56.4% | 91.8% | 90.1% | 82.6% | 86.9% | 73% | 76.6% | 82% | 90.5% | 95.3% | 65.2% | 107% | 88.3% | 77.9% | 82.5% | 78.9% |  | 90.8% | 
6 | CCC(C)CC(C)C(=O)c1c(O)ccn(O)c1=O (stereo not given) | 97.3% | 49.3% | 18.6% | 11.1% | 24.5% | 25.3% | 3.01% (active) | 6.78% (active) | 29% | 41.9% | 21.2% | 6.43% (active) | 83.7% | 16.6% | 40.3% | 115% | 15.8% |  | 9.61% (active) | 22.9%
7 | C/C(=N/N=C(N)N)c1ccc(Cl)cc1 | 80.9% | 81.3% | 92.6% | 89.4% | 42.3% | 94.1% | 91.2% | 86.5% | 178% | -5.11% (active) | 90.8% | 78.2% | 55.3% | 96.1% |  | 188% | 87.9% | 87.8% | 145% | 83.3%
8 | O=NC1CC=CCC1c1ccccc1 (stereo not given) | 100% | 93.5% | 109% | 105% | 94% | 108% | 100% | 104% | 114% | 108% | 108% | 84.2% | 103% | 93.9% | 103% |  | 111% | 101% | 102% | 101%
9 | Cn1cc(-c2csc(-c3c[nH]c4ncccc34)n2)c2cc(F)cnc21 | 90.6% | 66.2% | 89% | 83.3% | 69.1% | 61.4% | 64.7% | 64.3% | 96.2% | 89.7% | 78.1% | 55.6% | 54.3% | 53.3% | 45.1% | 70.4% | 66.1% |  | 80.5% | 
10 | COC(=O)[C@]1(C(C)C)N[C@H](c2cn(-c3ccccc3)nc2-c2ccccc2)[C@@H]2C(=O)N(c3ccc(Cl)cc3)C(=O)[C@@H]21 | 98.1% | 86.1% | 99.1% | 97.4% | 89.9% | 101% | 101% | 92.1% | 114% | 86.9% | 97.3% |  | 113% | 93.9% | 77.5% | 107% |  | 102% |  | 
11 | O=[N+]([O-])c1ccc2c(c1)S(=O)c1cc([N+](=O)[O-])ccc1N2 | 95% | 87.2% | 109% | 105% | 88.6% | 96.2% | 93.5% | 102% | 104% | 105% | 101% | 77.7% | 110% | 96.7% | 98.8% |  | 98.9% | 112% | 93% | 121%
12 | Cn1cc(-c2csc(-c3cn(C)c4ncccc34)n2)c2cc(F)cnc21 | 69.8% | 75.2% | 83.3% | 82.4% | 65% | 60.6% | 65.3% | 72.4% | 83.8% | 98.7% | 88.9% |  | 104% | 94.4% | 66% | 72.9% | 67.4% | 77.7% | 80.1% | 
13 | COc1c(O)cc2oc3cc(O)c(CC=C(C)C)c(O)c3c(=O)c2c1C/C=C(\C)CCC=C(C)C | 26.7% | 84.6% | 80.5% | 24.1% | 19.5% | 86.6% | 98.9% | -85.8% (active) | 94.4% | 75.3% | -8.91% (active) | 58.3% |  | 22.6% | 79.3% | 120% |  | 81.5% |  | -18.2% (active)
14 | COc1ccc(-c2oc3cc(O)c(OC)c(O)c3c(=O)c2OC)cc1O | 46.2% | 16.4% | 30.9% | 14% | 15.5% | 8.22% (active) | 36% | 15.8% | 60.6% | 45.6% | 37.3% | 35.5% |  | 37.5% | 72.2% |  | -4.31% (active) | 83.8% | 14.4% | 7.87% (active)
15 | NNC(=O)NO | 96% | 85.9% | 108% | 104% | 101% | 105% | 106% | 97.7% | 107% | 91.1% | 106% | 69.8% | 94% | 105% | 106% | 114% | 95.8% |  | 91.6% | 95.8%
16 | O=C1/C(=N/O)CCc2ccccc21 | 101% | 82.2% | 100% | 103% | 59.8% | 102% | 87.6% | 76.5% | 121% | 113% | 96.1% | 66.4% | 151% | 88.9% | 102% |  | 4.19% (active) | 88.8% |  | 113%
17 | COc1cc(OC)c2cc(C(=O)O)c(=O)oc2c1 | 119% | 125% | 98% | 109% | 127% | 94.6% | 95.5% | 67% | 118% | -11% (active) | 108% |  | 90.6% | 107% | 85.9% | 102% | 113% | 98.2% | 74.9% | 115%
